In PubChem BioAssay (NCI):
Compounds without any hit were thinned out: in the full panel of roughly 83,000, 20% have a hit.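 96-well plates, one dose, 48 hours. Percent growth reported; active if below 10.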 Values without a mark were called inactive. Activity calls are given as the source filed them.

How the values were obtained:
Assay in all cases: NCI-60 one-dose screen, 48 h (100 = growth as untreated, 0 = no growth, -100 = all killed)
Settings in all cases: 10 µM unless noted
DU-145 prostate = test system: DU-145 prostate
K-562 leukemia = test system: K-562 leukemia
MALME-3M melanoma = test system: MALME-3M melanoma
MDA-MB-231 breast = test system: MDA-MB-231 breast
RXF 393 renal = test system: RXF 393 renal
SF-268 CNS = test system: SF-268 CNS
SF-295 CNS = test system: SF-295 CNS
SF-539 CNS = test system: SF-539 CNS
UACC-257 melanoma = test system: UACC-257 melanoma
M14 melanoma = test system: M14 melanoma
HCT-15 colon = test system: HCT-15 colon
HT29 colon = test system: HT29 colon
SNB-75 CNS = test system: SNB-75 CNS
SNB-19 CNS = test system: SNB-19 CNS
U251 CNS = test system: U251 CNS
PC-3 prostate = test system: PC-3 prostate
SK-MEL-5 melanoma = test system: SK-MEL-5 melanoma
UACC-62 melanoma = test system: UACC-62 melanoma
LOX IMVI melanoma = test system: LOX IMVI melanoma
SK-MEL-28 melanoma = test system: SK-MEL-28 melanoma

Row | SMILES | growth (DU-145 prostate) | growth (K-562 leukemia) | growth (MALME-3M melanoma) | growth (MDA-MB-231 breast) | growth (RXF 393 renal) | growth (SF-268 CNS) [%] | growth (SF-295 CNS) | growth (SF-539 CNS) | growth (UACC-257 melanoma) [%] | growth (M14 melanoma) | growth (HCT-15 colon) | growth (HT29 colon) | growth (SNB-75 CNS) [%] | growth (SNB-19 CNS) [%] | growth (U251 CNS) | growth (PC-3 prostate) | growth (SK-MEL-5 melanoma) | growth (UACC-62 melanoma) | growth (LOX IMVI melanoma) | growth (SK-MEL-28 melanoma)
1 | O=c1c2ccccc2[nH]n1Cc1ccc2c(c1)OCO2 | 112% | 95.9% | 100% | 114% | 103% | 101 | 104% | 98.1% | 97 | 104% | 95.7% | 104% | 101 | 97 | 96.2% | 88.1% | 100% | 100% | 111% | 106%
2 | O=C(NNC(=O)c1ccc([N+](=O)[O-])cc1)c1ccc([N+](=O)[O-])cc1 | 113% | 93.6% | 112% | 117% | 111% | 101 | 94.2% | 91.4% | 111 | 95.4% | 97% | 101% | 84.5 | 109 | 104% | 102% | 99.8% | 99.9% | 97.2% | 109%
3 | C=C1C(=O)O[C@H]2[C@H]1CC/C(COC(=O)n1ccnc1C)=C\CC[C@@]1(C)O[C@@H]21 | 93.2% | 95.4% | 92.6% | 106% | 96.2% | 101 | 104% | 101% | 75.1 | 91% | 93.6% | 95.4% | 93.2 | 95.3 | 95.1% | 97.2% | 106% | 98.6% | 95% | 100%
4 | CCC(CC(C)C)Nc1ccc(NC(CC)CC(C)C)cc1 (stereo not given) | 103% | -4.28% (active) | 97.7% | 93.1% | 96.5% | 72.2 | 95.3% | 107% | 92.4 | 99.4% | 92% | 88.8% | 96.8 | 97.8 | 75.3% | -11.1% (active) | 95.4% | 89.3% | 83.4% | 108%
5 | NC(N)=N/N=C/c1ccc([N+](=O)[O-])cc1 | 125% | 117% | 103% | 101% | 102% | 103 | 91.3% | 105% | 102 | 105% | 105% | 105% | 83.4 | 109 | 105% | 94.5% | 100% | 91.6% | 96% | 109%
6 | COc1cc(C(=O)NNC(=O)c2ccccc2C(=O)O)cc(OC)c1OC | 56.8% | 43.1% | 62% | 45.2% | -3.15% (active) | 53.8 | 46.8% | 30.1% | 69.9 | 51.4% | 31.8% | 20.8% | 86.3 | 49.6 | 39.7% | 54.7% | 38.2% | 39.8% | 16.9% | 75.6%
7 | NC(CCCC(N)C(=O)c1ccccc1)C(=O)O (stereo not given) | 105% | 98.9% | 95.9% | 109% | 112% | 99.6 | 102% | 97.5% | 82.5 | 102% | 107% | 73.3% | 97.1 | 110 | 102% | 83.3% | 107% | 99.9% | 99.8% | 103%
8 | Cc1cn(-c2cc(C(=O)Nc3cccc(-n4ccc5c(NC(=O)c6ccccc6)nccc54)c3)cc(C(F)(F)F)c2)cn1 | -9.55% (active) | 4.74% (active) | 25.2% | 4% (active) | -89.8% (active) | 12 | -12.3% (active) | -12.1% (active) | 40.6 | 11.9% | 4.61% (active) | -41.2% (active) | 27.2 | 28.9 | -3.87% (active) | 18.5% | -54.5% (active) | 27.1% | 5.46% (active) | 33.3%
9 | Fc1ccc(Nc2ncnc3ccc(-c4cn[nH]c4)cc23)cc1Cl | 50.8% | 66.5% | 54.9% | 63.5% | 40.3% | 59.6 | 56.3% | 49.7% | 89.5 | 58.7% | 60.4% | 60.6% | 40.5 | 68.6 | 61.8% | 47.3% | 40.4% | 60% | 49% | 69.3%
10 | Cc1ncc(CO)c(C(=O)O)c1O | 102% | 93% | 95.9% | 103% | 106% | 94.4 | 100% | 96.6% | 107 | 93.7% | 105% | 89.1% | 93.4 | 107 | 98.8% | 88.5% | 103% | 97% | 102% | 102%
11 | O=C(CSc1nnc(-c2ccccc2)o1)Nc1ccc(C(=O)/C=C/c2ccccc2)cc1 | 62.7% | 8.02% (active) | 69.8% | 83.9% | 93.1% | 65.8 | 77.3% | 84.7% | 113 | 66.4% | 25.8% | 32.4% | 33.5 | 64.9 | 44.1% | 77% | 78.9% | 82.3% | 24.4% | 97%
12 | CN(C)CCCOc1c(Br)cc(/C=C/C(=O)N(C)CCc2cc(Br)c(OCCCN(C)C)c(Br)c2)cc1Br | 40.5% | -48.7% (active) | -62.4% (active) | 23.7% | 59.6% | 52.5 | 60.9% | -75.5% (active) | 71.7 | -68.1% (active) | 9.92% (active) | -19.1% (active) | 73.3 | 48.6 | 7.24% (active) | 65.1% | 64.4% | -26.5% (active) | -23.1% (active) | -49.4% (active)
13 | CCOC(=O)C1CN(Cc2ccccc2)C(=O)C1=O (stereo not given) | 110% | 104% | 92.8% | 115% | 112% | 101 | 105% | 93.6% | 104 | 94.6% | 86.2% | 115% | 76.1 | 101 | 111% | 91.8% | 106% | 103% | 104% | 101%
14 | NC(=NCCCOc1ccc(F)cc1)Nc1ccc(Cl)c(Cl)c1 | 80.2% | 12.6% | 98.1% | 44% | 68.6% | 54.9 | 76.6% | 79.1% | 77.2 | 63.6% | 75.6% | 31.7% | 57.8 | 77 | 69.8% | 63.9% | 51.4% | 78.6% | 55.9% | 94.3%
15 | CC(C)(C)OC(=O)NCc1cccc(N=C=S)c1 | 55.7% | 37.3% | 29.9% | 75.4% | -15.7% (active) | 47.2 | 21% | 3.66% (active) | 39.4 | 49.3% | 38.9% | 37.6% | 40.7 | 77.1 | 58.3% | 51.2% | 49.2% | 14.2% | 24.4% | 23.1%
